Reference: PubChem BioAssay (NCATS)
Inconclusive results are not listed. Calls of active or inactive are those of the source. The call rests on the fitted dose curve.

test: VSVG counterscreen qHTS to identify inhibitors of SARS-CoV-2 cell entry (AID 1645847); details: VSV-G pseudotyped particle entry, luciferase; series mostly up to 57.2 µM; further: nearly all actives have a fitted effect of over 65% in size
Excerpt: Assay Provider: Wei Zheng, Ph.D.
National Center for Advancing Translational Sciences, National Institute of Health, Rockville, MD.
SARS-CoV-2 spike protein, within the viral envelope, mediates viral attachment and infection of host cells. The SARS-CoV-2 spike protein specifically binds to the host receptor ACE2 (Angiotensin-converting enzyme 2). This interaction promotes endocytosis of the viral particle, additional events lead to viral-host cell membrane fusion and release of the viral contents, allowing viral replication.
While SARS-CoV-2 requires BSL-3 facilities for live virus work, pseudotyped partices (PP) that incorporate SARS-CoV-2 spike proteins without replication elements could facilitate studies on viral entry mechanisms in a BSL-2 setting. This PP cell entry assay could also enable screening of small molecule compound libraries in BSL-2 setting to identify inhibitors of SARS-CoV-2 cell entry.
SEQUENCE No. (e.g., 1, 2, 3, etc.); […] (e.g., Cells, Incubation, Reagent, etc.); VALUE and DESCRIPTION.
1. Cells. Seed 1500 HEK293-ACE2 cells (Expi293F with stable expression of human ACE2) in 2 microL/well media (DMEM, 10% FBS, 1x L-glutamine, 1x Pen/Strep, 1 ug/ml puromycin) in white 1536-well assay plates (Greiner #782073).
2. Incubation. Incubate at 37 degrees C with 5% CO2 overnight (~16 h).
3. Compound. Dispense 23 nL/well compounds in DMSO via pin transfer.
4. Incubation. Incubate for 1 h at 37C 5% CO2.
5. Reagent. Dispense 2 microL/well of vesicular stomatitis virus G glycoprotein (VSV-G) pseudotyped particles (PP). [a] PPs are produced with murine leukemia virus pseudo-typing.
6. Centrifugation. […]
7. Incubation. Incubate at for 48 h at 37C 5% CO2
8. Centrifugation. Remove supernatant with gentle centrifugation using a Blue Washer (BlueCat Bio).
9. Reagent. Dispense 4 microL/well of Bright-Glo Luciferase detection reagent (Promega #E2620).
10. Incubation. Incubate for 5 min at room temperature.
11. Detection. Read luminescence signal (ViewLux plate reader, PerkinElmer). Data was normalized with wells containing VSV-G PP as 100%, and wells containing bald PP (no fusion protein) as 0%.
Potency means the concentration at half of the fitted maximal effect.

Row | SMILES | Potency
1 | Cc1cc(Nc2cc(N3CCN(C)CC3)nc(Sc3ccc(NC(=O)C4CC4)cc3)n2)n[nH]1 | 0.215 µM (active)
2 | Cc1cc(Nc2nc(N[C@@H](C)c3ncc(F)cn3)ncc2Cl)n[nH]1 | 6.81 µM (active)
3 | COc1cc2nccc(Oc3ccc(NC(=O)C4(C(=O)Nc5ccc(F)cc5)CC4)cc3)c2cc1OC | 8.57 µM (active)
4 | CC(C)(C)c1cnc(CSc2cnc(NC(=O)C3CCNCC3)s2)o1 | 1.92 µM (active)
5 | CN(c1ncccc1CNc1nc(Nc2ccc3c(c2)CC(=O)N3)ncc1C(F)(F)F)S(C)(=O)=O | 2.15 µM (active)
6 | CN1CC[C@@H](c2c(O)cc(O)c3c(=O)cc(-c4ccccc4Cl)oc23)[C@@H](O)C1 | 1.36 µM (active)
7 | N#CCNC(=O)c1ccc(-c2ccnc(Nc3ccc(N4CCOCC4)cc3)n2)cc1 | 6.81 µM (active)
8 | COc1c(Cl)cc2c([nH]c3cnccc32)c1NC(=O)c1cccnc1C | inactive
9 | COc1ccc(-c2c(-c3ccc(O)cc3O)n[nH]c2C)cc1 | 12.4 µM (active)
10 | CCCCOCCOc1nc(-c2ccc(C(=O)O)c(F)c2)sc1C | inactive
11 | CC(=O)Nc1ccc([C@H](C)C(=O)Nc2ncc(C(C)C)s2)cc1 | 13.6 µM (active)
12 | COc1cc(Nc2ncc3c(n2)-c2ccc(Cl)cc2C(c2c(F)cccc2OC)=NC3)ccc1C(=O)O | 0.108 µM (active)
13 | O=C(c1cc(Cc2n[nH]c(=O)c3ccccc23)ccc1F)N1CCN(C(=O)C2CC2)CC1 | 21.5 µM (active)
14 | CNC(=O)c1cc(Oc2ccc(NC(=O)Nc3ccc(Cl)c(C(F)(F)F)c3)c(F)c2)ccn1 | 10.8 µM (active)
15 | COc1cc([C@@H]2c3cc4c(cc3[C@@H](O)C3COC(=O)C32)OCO4)cc(OC)c1O (stereo partly specified) | 0.541 µM (active)
16 | CCCS(=O)(=O)Nc1ccc(F)c(C(=O)c2c[nH]c3ncc(-c4ccc(Cl)cc4)cc23)c1F | 21.5 µM (active)
17 | Cc1n[nH]c(C)c1Cc1sc2c(c1C(=O)N1C[C@H](O)CO1)c(=O)n(C)c(=O)n2CC(C)C | 1.24 µM (active)
18 | CC(=O)c1c(C)c2cnc(Nc3ccc(N4CCNCC4)cn3)nc2n(C2CCCC2)c1=O | 6.81 µM (active)
19 | Cc1ccc(C(N)=O)cc1Nc1nccc(-c2cn(C(C)C)c3cnccc23)n1 | 2.15 µM (active)
20 | O=C(Nc1ccncc1)C(=O)c1cn(Cc2ccc(Cl)cc2)c2ccccc12 | 0.961 µM (active)
21 | COc1ccc(C(=O)c2c(C)n(CCN3CCOCC3)c3cc(I)ccc23)cc1 | 30.4 µM (active)
22 | CCc1c(C(=O)C(N)=O)c2c(OCC(=O)O)cccc2n1Cc1ccccc1 | inactive
23 | CS(=O)(=O)c1cccc(CNc2nc(Nc3ccc4c(c3)CCC(=O)N4)ncc2C(F)(F)F)c1 | 4.29 µM (active)
24 | O=C(O)c1ccc2c(c1)nc(Nc1cccc(Cl)c1)c1ccncc12 | 2.15 µM (active)
25 | O=c1[nH]c(-c2ccc(C(F)(F)F)cc2)nc2c1CSCC2 | 1.92 µM (active)
26 | CC(C)[C@H](C(=O)Nc1ccc(C(=O)NO)cc1)c1ccccc1 | 30.4 µM (active)
